Experimental data taken from the supplement of paper PMC11006884.
About 6,500 targets were measured; listed, in parts, are those with a hit and a random draw of the rest. About 2% of all pairs of compound and target were hits. A number with no mark means an inactive call.

compound: COC(=O)C#Cc1ccccc1 [methyl 3-phenylpropiolate]; experiment: log2 ratio of iodoacetamide-alkyne labeling of the cysteine site, DMSO over compound (competition); higher = stronger covalent engagement of the cysteine by the compound, active = 1 or more; settings: 500 µM; treatment time 1 h; system: HEK293T cell lysate
Summary of the method: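 HEK293T lysate (2 mg/mL) was incubated with electrophile (500 µM) or vehicle for 1 h at ambient temperature and then with iodoacetamide alkyne for 1 h. Labelled proteins were clicked to sCIP-TMT reagents, pooled, digested, enriched on streptavidin and measured by Orbitrap Eclipse LC-MS/MS with FAIMS, with FragPipe quantification. The per-cysteine log2 competition ratio is mean control-channel reporter intensity over mean compound-channel reporter intensity. Across three replicates with duplicate channels, cysteines quantified in only one replicate were excluded.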

Chain of UniProt P57740 (P57740 whole entry): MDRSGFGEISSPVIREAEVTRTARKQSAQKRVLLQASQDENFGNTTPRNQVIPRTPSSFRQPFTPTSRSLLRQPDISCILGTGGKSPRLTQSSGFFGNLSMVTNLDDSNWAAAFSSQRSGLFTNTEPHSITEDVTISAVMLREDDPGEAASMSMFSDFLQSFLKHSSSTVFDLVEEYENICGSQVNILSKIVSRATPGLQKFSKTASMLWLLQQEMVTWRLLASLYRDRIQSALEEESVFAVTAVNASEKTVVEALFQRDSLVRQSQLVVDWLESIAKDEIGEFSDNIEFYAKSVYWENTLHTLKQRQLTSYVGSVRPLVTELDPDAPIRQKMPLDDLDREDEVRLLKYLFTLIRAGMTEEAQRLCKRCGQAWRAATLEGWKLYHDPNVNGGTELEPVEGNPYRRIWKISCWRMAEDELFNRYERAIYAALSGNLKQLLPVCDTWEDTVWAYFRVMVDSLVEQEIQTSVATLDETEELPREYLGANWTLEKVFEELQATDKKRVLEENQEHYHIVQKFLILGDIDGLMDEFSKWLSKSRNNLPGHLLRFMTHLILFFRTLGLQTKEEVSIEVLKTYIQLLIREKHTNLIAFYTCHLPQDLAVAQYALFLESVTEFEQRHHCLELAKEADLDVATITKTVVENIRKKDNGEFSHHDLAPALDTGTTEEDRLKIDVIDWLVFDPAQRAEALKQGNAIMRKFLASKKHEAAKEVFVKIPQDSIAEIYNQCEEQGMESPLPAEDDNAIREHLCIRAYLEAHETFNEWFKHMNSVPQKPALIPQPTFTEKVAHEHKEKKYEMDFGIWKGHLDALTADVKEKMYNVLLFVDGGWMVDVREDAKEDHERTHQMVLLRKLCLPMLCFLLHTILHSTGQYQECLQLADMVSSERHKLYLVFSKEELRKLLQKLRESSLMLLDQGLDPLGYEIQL
Chain of UniProt Q14C86 (Q14C86 whole entry, looked up): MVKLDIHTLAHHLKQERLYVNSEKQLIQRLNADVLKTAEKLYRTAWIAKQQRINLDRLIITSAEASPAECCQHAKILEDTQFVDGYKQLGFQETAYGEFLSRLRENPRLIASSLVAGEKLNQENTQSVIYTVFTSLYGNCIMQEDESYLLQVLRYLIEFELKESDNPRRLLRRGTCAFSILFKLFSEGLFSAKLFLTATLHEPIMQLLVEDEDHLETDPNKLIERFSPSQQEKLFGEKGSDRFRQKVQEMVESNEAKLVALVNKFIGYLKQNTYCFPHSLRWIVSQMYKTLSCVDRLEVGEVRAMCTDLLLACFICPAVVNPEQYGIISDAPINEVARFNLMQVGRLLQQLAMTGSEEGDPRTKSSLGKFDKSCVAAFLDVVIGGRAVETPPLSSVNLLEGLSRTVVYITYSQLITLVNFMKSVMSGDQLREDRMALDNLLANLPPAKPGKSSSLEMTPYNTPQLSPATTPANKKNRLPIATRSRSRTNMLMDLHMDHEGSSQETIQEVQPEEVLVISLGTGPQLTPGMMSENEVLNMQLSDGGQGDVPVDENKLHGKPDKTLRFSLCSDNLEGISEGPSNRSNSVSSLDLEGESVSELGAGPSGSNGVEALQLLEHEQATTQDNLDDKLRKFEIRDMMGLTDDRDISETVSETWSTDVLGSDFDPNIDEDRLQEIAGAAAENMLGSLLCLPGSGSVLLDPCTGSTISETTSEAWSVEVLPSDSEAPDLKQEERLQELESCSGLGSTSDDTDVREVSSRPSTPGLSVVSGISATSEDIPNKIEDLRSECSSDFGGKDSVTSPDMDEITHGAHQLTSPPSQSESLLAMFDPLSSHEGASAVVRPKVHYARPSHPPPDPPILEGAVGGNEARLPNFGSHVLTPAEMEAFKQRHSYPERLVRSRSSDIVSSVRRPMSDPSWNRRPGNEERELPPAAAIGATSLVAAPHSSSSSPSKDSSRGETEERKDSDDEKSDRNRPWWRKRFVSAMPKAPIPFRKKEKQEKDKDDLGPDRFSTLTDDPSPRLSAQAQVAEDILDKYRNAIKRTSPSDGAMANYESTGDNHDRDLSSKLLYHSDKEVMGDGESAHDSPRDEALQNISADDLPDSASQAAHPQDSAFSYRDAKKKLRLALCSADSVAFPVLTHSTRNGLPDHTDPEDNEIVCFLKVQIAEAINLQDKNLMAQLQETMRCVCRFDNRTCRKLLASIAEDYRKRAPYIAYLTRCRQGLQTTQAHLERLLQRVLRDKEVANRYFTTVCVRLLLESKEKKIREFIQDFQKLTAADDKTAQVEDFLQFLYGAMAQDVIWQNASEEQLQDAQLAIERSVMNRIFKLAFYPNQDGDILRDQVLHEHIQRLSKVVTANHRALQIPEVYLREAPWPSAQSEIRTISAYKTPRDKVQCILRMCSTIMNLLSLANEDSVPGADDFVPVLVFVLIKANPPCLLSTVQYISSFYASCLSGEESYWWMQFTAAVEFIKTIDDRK
Chain of UniProt Q03252 (Q03252 whole entry): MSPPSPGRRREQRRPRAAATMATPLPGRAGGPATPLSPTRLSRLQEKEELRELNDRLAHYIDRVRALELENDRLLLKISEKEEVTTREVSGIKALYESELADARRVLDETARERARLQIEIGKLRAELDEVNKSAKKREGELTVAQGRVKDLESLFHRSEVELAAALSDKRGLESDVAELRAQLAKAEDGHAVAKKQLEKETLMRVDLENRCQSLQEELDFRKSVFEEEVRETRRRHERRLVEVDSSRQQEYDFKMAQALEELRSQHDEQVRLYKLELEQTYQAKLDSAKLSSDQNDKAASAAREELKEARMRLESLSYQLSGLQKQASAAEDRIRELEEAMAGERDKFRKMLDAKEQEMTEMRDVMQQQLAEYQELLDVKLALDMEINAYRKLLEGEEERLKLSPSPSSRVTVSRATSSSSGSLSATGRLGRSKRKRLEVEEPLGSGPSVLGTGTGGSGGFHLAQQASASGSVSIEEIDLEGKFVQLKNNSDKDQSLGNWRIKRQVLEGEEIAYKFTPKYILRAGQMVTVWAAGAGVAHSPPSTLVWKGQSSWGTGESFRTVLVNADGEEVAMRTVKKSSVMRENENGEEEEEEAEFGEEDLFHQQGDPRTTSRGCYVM
Chain of UniProt P53041 (P53041 whole entry, looked up): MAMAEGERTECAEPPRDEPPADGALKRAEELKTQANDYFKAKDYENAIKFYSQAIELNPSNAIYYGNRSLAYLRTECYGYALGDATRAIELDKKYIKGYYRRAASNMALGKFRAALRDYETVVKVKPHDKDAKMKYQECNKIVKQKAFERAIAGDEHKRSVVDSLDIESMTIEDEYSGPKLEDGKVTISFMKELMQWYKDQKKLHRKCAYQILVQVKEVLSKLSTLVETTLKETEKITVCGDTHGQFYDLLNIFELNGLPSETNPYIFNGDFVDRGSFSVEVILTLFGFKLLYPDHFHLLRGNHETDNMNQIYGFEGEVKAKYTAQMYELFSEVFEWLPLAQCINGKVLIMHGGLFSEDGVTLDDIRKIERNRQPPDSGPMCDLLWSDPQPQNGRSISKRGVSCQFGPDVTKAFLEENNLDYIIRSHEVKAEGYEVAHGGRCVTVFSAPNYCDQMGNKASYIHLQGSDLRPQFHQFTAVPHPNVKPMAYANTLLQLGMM
Chain of UniProt P62633 (P62633 whole entry, looked up): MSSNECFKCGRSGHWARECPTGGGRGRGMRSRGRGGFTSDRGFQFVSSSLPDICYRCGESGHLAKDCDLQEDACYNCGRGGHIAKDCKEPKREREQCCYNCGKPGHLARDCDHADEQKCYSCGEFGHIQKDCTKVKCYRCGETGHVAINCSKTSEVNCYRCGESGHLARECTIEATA
Chain of UniProt P57678 (P57678 whole entry, looked up): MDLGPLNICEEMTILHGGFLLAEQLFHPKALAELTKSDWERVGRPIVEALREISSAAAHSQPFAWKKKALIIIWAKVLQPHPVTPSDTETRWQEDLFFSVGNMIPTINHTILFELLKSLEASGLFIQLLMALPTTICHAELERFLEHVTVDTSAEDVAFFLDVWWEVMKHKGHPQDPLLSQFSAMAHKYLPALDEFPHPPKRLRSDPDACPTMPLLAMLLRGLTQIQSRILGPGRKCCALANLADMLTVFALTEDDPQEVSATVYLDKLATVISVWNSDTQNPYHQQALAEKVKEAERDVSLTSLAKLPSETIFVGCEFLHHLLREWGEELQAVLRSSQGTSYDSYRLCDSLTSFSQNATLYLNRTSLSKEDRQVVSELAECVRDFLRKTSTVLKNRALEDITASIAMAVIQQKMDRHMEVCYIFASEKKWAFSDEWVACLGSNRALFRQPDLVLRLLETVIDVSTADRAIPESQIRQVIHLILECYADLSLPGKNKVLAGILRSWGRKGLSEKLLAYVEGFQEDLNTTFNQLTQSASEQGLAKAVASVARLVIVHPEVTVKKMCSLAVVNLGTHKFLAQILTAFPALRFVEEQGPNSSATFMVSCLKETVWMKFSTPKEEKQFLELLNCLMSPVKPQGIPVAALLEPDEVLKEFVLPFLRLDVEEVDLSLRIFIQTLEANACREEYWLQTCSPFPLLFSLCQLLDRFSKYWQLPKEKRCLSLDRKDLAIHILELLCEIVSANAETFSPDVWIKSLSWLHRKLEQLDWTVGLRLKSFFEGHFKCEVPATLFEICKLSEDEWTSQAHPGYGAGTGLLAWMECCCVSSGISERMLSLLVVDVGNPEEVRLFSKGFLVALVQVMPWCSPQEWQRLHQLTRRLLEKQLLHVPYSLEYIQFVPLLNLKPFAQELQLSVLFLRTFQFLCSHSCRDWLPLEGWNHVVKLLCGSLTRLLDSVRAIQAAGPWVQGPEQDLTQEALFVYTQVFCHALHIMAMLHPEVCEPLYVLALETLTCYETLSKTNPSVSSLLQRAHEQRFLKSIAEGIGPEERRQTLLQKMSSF
Chain of UniProt Q13162 (Q13162 whole entry, looked up): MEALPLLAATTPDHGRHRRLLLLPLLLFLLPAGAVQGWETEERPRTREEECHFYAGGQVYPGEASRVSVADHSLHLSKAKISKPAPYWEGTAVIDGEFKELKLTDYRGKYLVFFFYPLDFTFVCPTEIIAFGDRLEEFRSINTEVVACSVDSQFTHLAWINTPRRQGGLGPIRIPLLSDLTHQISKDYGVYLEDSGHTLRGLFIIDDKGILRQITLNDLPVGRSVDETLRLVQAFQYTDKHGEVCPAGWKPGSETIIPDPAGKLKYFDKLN

Row | Target | log2 ratio of iodoacetamide-alkyne labeling
1 | NUMA1 C658 (UniProt Q14980) | -0.0504
2 | FHL1 C71 (UniProt Q13642) | 0.0627
3 | AARS2 C750 (UniProt Q5JTZ9) | 0.846
4 | PMPCA C466 (UniProt Q10713) | 0.00592
5 | LMNB2 C212 (UniProt Q03252) | 0.214
6 | TBL3 C696 (UniProt Q12788) | 0.373
7 | GSTO1 C32 (UniProt P78417) | 2.51 (active)
8 | EIF2B5 C335 (UniProt Q13144) | 0.267
9 | PRDX4 C51 (UniProt Q13162) | 1.66 (active)
10 | CNBP C6 (UniProt P62633) | 0.0447
11 | ESPL1 C1369 (UniProt Q14674) | 0.218
12 | NSUN2 C184 (UniProt Q08J23) | -0.0329
13 | FHL1 C191 (UniProt Q13642) | -0.117
14 | UniProt P98164_C4047 | 0.464
15 | UniProt P60891_C165 | -0.19
16 | AKAP12 C1139 (UniProt Q02952) | 0.521
17 | UniProt Q13247_C121 | -0.0624
18 | PTPN13 C937 (UniProt Q12923) | 0.773

Row | Target | log2 ratio of iodoacetamide-alkyne labeling
19 | PPP5C C77 (UniProt P53041) | 0.135
20 | GRB2 C32 (UniProt P62993) | 0.167
21 | EXOSC9 C9 (UniProt Q06265) | 0.307
22 | UniProt Q14574_C804 | 0.812
23 | FHL3 C150 (UniProt Q13643) | 0.146
24 | GAPVD1 C568 (UniProt Q14C86) | 0.475
25 | UniProt Q08170_C115 | -0.0754
26 | UniProt Q5H9R7_C467 | 0.103
27 | UniProt Q02750_C376 | -0.129
28 | PPA1 C274 (UniProt Q15181) | 0.425
29 | NUP107 C78 (UniProt P57740) | 0.705
30 | MAP7D1 C361 (UniProt Q3KQU3) | 1.65 (active)
31 | SPTAN1 C1622 (UniProt Q13813) | -0.0196
32 | GEMIN4 C382 (UniProt P57678) | 0.0965
33 | MORC3 C619 (UniProt Q14149) | 0.279
34 | TTLL12 C612 (UniProt Q14166) | 0.0779
35 | NCAPH C316 (UniProt Q15003) | -0.0371
36 | PEX3 C65 (UniProt P56589) | 0.385
